Holding throughout (assay): NCI-60 one-dose screen, 48 h (100 = growth as untreated, 0 = no growth, -100 = all killed)
What all share (settings): 10 µM unless noted

Test [1] has as its system T-47D breast.
For test [2], the system named is BT-549 breast.
Test [3] concerns MDA-MB-435 melanoma.
For test [4], the system named is SW-620 colon.
Test [5] relates to MCF7 breast.
In test [6] the test system is HCT-116 colon.
The test system of test [7] is HCC-2998 colon.
The test system of test [8] is KM12 colon.

Compounds without any hit were thinned out: in the full panel of roughly 83,000, 20% have a hit.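 Cell lines were cultured in 96-well plates, exposed to a single compound concentration, and assessed for percent growth 48 hours later.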 Unmarked numbers belong to inactive results. Activity calls are given as the source filed them. Rule for the calls: active = growth percent below 10; inactive = the rest.

In the case of `Oc1ccc(OCCOc2ccc(O)cc2)cc1`, the growth in test [1] is 72.5%; in test [2], 54.7%; in test [3], 47.2%; in test [4], 50.2%; in test [5] it was 55.7%; in test [6], 55.9%. Further, the growth in test [7] was 47.1%; in test [8] it was 29.2%.

On to `C#Cc1cccc(NC(=O)c2cccc(NC(=O)CCl)c2)c1`, for which the growth in test [1] is 25% [8.25 µM]; in test [2] it was -43.5% [8.25 µM] (active); in test [3], -13.2% [8.25 µM] (active); in test [4], -74.2% [8.25 µM] (active); in test [5] it was 3.07% [8.25 µM] (active); in test [6] it was -20.3% [8.25 µM] (active). For the same compound, the growth in test [7] is 74.3% [8.25 µM]; in test [8] it was 16.8% [8.25 µM].

With `COc1cc(/C(C)=C(\c2ccc(Cl)cc2)c2ccc(OCCN(C)C)cc2)ccc1F`, the growth in test [1] is 61.2%; in test [2], 76.2%; in test [3], 39.6%; in test [4], 49.8%; in test [5], 31.7%; in test [6], 46.8%. For the same compound, the figures for the growth in test [7] and in test [8] were 25.1% and 44%, respectively.

For the compound `COc1cc2c(=O)n(CCN)c3c4cc5c(cc4ccc3c2cc1OC)OCO5`, the growth was 27.1% in test [1]; 35.2% in test [2]; -91% (active) in test [3]; -75.6% (active) in test [4]; 17.6% in test [5]; -70.9% (active) in test [6]. The growth in test [7] is 44.9%; in test [8], -64% (active).

Regarding `Nc1ccccc1NC(=O)c1ccc(-n2nc(-c3ccccc3)c3ccccc32)cc1`, the growth in test [1] was 76.9%; in test [2] it was -92.3% (active); in test [3] it was 92.2%; in test [4] it was 84.8%; in test [5], 57.1%; in test [6] it was 58.1%. Besides, the growth in test [7] is 104%; in test [8], 91.4%.

Regarding `COc1cc2nc(-c3ccc(Cl)cc3)cc(OCCCN3CCCCC3)c2cc1OC`, the growth in test [1] was 35.4%; in test [2], 40.9%; in test [3] it was -22.5% (active); in test [4], 40.8%; in test [5], 45.8%; in test [6], 22.9%. Also, the figures for the growth in test [7] and in test [8] were 67.7% and 44.6%, respectively.

Consider `c1ccc(-c2cn3c(ccc4ccccc43)n2)cc1`, for which the growth was 66.5% in test [1]; 63.6% in test [2]; -34.7% (active) in test [3]; 22.8% in test [4]; 28.5% in test [5]; 35% in test [6]. Further, the growth is 75.5% in test [7] and 23.4% in test [8].

As to `CCc1ccc(-c2cn3ccnc3c(-c3ccc4ncn(Cc5ccccc5)c4c3)n2)cc1`, the growth in test [1] was 5.18% (active); in test [2], 84.1%; in test [3] it was 49.1%; in test [4], 81.2%; in test [5] it was 42%; in test [6], 38.8%. The growth in test [7] is 74.8%; in test [8], 54.3%.

For the compound `C#Cc1cccc(NC(=O)Nc2cccc(NC(=O)CCl)c2)c1`, the growth in test [1] was 27.8% [8.25 µM]; in test [2] it was -15.1% [8.25 µM] (active); in test [3], -39.8% [8.25 µM] (active); in test [4] it was -42.3% [8.25 µM] (active); in test [5], 4.65% [8.25 µM] (active); in test [6], 2.24% [8.25 µM] (active). Further, the values for the growth in test [7] and in test [8] were 93.6% [8.25 µM] and 32.9% [8.25 µM], respectively.

As for `Cc1cccc(NC(=O)Nc2ccc(-c3ccc4c(c3)NC(=O)/C4=C\c3ccc[nH]3)cc2)c1`, the growth is 39.1% in test [1]; 102% in test [2]; 78.8% in test [3]; 73% in test [4]; 15.3% in test [5]; 72.7% in test [6]. In addition, the growth in test [7] is 99%; in test [8] it was 19.4%.

As for `O=c1[nH]nc(-c2ccccc2)c2sc3ncc(-c4ccc(Br)cc4)n3c12`, the growth was 43.1% in test [1]; 52.1% in test [2]; -25.7% (active) in test [3]; 35% in test [4]; 28.9% in test [5]; 16.6% in test [6]. The growth was 89.8% in test [7] and 33.9% in test [8].

For the compound `COc1cc(/C=N/NC(=O)c2cnn3c2NC(c2ccccc2)C3)ccc1OCc1ccccc1` (centres undefined), the growth in test [1] was 8.39% (active); in test [2], -6.73% (active); in test [3] it was -28.3% (active); in test [4], -1% (active); in test [5], 0.769% (active); in test [6], -15.1% (active). For the same compound, the growth in test [7] was 32.8%; in test [8], 2.22% (active).

For `Nc1n[nH]c2cccc(C#Cc3cccc(C(=O)Nc4cccc(C(F)(F)F)c4)c3)c12`, the growth is 46.9% in test [1]; 84.9% in test [2]; 52.5% in test [3]; 55.9% in test [4]; 71.6% in test [5]; 27.5% in test [6]. The values for the growth in test [7] and in test [8] were 62% and 46.7%, respectively.

`NS(=O)(=O)c1ccc(CCn2c(SCC(=O)c3ccc(Cl)cc3)nc3ccccc3c2=O)cc1`: the growth in test [1] is 95.3%; in test [2], 99%; in test [3], 102%; in test [4] it was 103%; in test [5], 91.8%; in test [6], 97%. For the same compound, the figures for the growth in test [7] and in test [8] were 87.7% and 102%, respectively.

For the compound `CC(=O)Oc1ccc(/C=N/NC(N)=S)nc1`, the growth was 52% in test [1]; 32.7% in test [2]; 87% in test [3]; 60.9% in test [4]; 18.4% in test [5]; 70.1% in test [6]. In addition, the results for the growth in test [7] and in test [8] were 55% and 76.5%, respectively.

For the compound `COc1cc2oc(-c3cccc(C(=O)Nc4ccc(Br)cc4)c3)cc(=O)c2c(OC)c1OC`, the growth in test [1] was 36%; in test [2], 45.8%; in test [3], 65.6%; in test [4] it was 94.6%; in test [5] it was 78.1%; in test [6], 45.6%. For the same compound, the growth in test [7] was 81.9%; in test [8], 46.6%.

Regarding `COc1cc(/C(C)=C(\c2ccc(Cl)cc2)c2ccc(OCCN3CCCC3)cc2)ccc1F`, the growth in test [1] is 55.1%; in test [2], 79.1%; in test [3], 51.3%; in test [4], 43.2%; in test [5], 26.5%; in test [6], 39.2%. In addition, the growth is 57.4% in test [7] and 36.7% in test [8].

As to `COc1cc2c(c(O)c1Cl)C(=O)c1c(O)cc(C[C@H](C)O)cc1[C@H]2[C@H]1c2cc(C[C@H](C)O)cc(O)c2C(=O)c2c1cc(OC)c(Cl)c2O`, the growth is 10.5% in test [1]; 17.2% in test [2]; 11.3% in test [3]; 17.8% in test [4]; 7.74% (active) in test [5]; 9.53% (active) in test [6]. In addition, the growth was 25.9% in test [7] and 11.2% in test [8].

In the case of `COc1cc(CC(=O)c2ccc(O)c(OC)c2)ccc1O`, the growth is 89.6% in test [1]; 110% in test [2]; 112% in test [3]; 102% in test [4]; 96.9% in test [5]; 100% in test [6]. The growth in test [7] and in test [8] was 103% in each case.

For the compound `COc1cc(-c2n/c(=C\c3c(O)[nH]c4ccc(Cl)cc34)cc3c2=Nc2ccccc2-3)ccc1F`, the growth was 56% in test [1]; 85.9% in test [2]; 21.3% in test [3]; -1.7% (active) in test [4]; -54.2% (active) in test [5]; -45.8% (active) in test [6]. The growth was 71.6% in test [7] and 4.87% (active) in test [8].

On to `CCN(c1ccccc1)S(=O)(=O)c1cc([N+](=O)[O-])ccc1Cl`, for which the growth was 26.6% in test [1]; 49.4% in test [2]; 62.3% in test [3]; 46.3% in test [4]; 52.6% in test [5]; 24.6% in test [6]. Further, the growth in test [7] is 110%; in test [8], 54.1%.

As for `N#C/C(=C\c1ccc(C(F)(F)F)cc1)c1cc2ccccc2[nH]1`, the growth in test [1] is 89.8%; in test [2] it was 94.1%; in test [3], 97.1%; in test [4] it was 100%; in test [5], 77.4%; in test [6] it was 94.9%. The growth in test [7] is 116%; in test [8], 97.7%.

For `CCOC(=O)C1=C(CCl)NC(=O)NC1c1ccc2c(c1)OCO2` (centres undefined), the growth in test [1] is 31.3%; in test [2], 32.4%; in test [3] it was 35.7%; in test [4], 26.7%; in test [5], 9.21% (active); in test [6] it was 8.65% (active). The results for the growth in test [7] and in test [8] were 83.1% and 84.3%, respectively.

With `O=C(c1ccccc1)N1N=C(c2ccc(-n3ccc(C(F)(F)F)n3)c(F)c2)CC1c1ccc[nH]1` (centres undefined), the growth in test [1] was 90.6%; in test [2] it was 110%; in test [3] it was 102%; in test [4], 108%; in test [5], 96.4%; in test [6] it was 105%. Moreover, the growth was 112% in test [7] and 104% in test [8].

As for `O=C(CCN1CCCC1)Nc1ccc2c(NCc3ccccc3)c3ccccc3nc2c1`, the growth in test [1] is -5.83% (active); in test [2], 16.8%; in test [3] it was -5.11% (active); in test [4], -20.4% (active); in test [5] it was -5.67% (active); in test [6] it was -15.5% (active). Besides, the growth in test [7] is -37.4% (active); in test [8], -2.03% (active).

Consider `COc1cc(/C=C/C(=O)c2nc3cc(F)ccc3nc2C)cc(OC)c1OC`, for which the growth in test [1] was 48%; in test [2] it was 112%; in test [3] it was 75%; in test [4], 29.9%; in test [5] it was 34.1%; in test [6], 44.5%. The growth is -4.35% (active) in test [7] and 36.2% in test [8].

Turning to `COC(=O)CNC(=O)[C@]12CCC(C)(C)C[C@H]1C1=CC[C@@H]3[C@@]4(C)Cc5c([nH]c6ccccc56)C(C)(C)[C@@H]4CC[C@@]3(C)[C@]1(C)CC2`, the growth in test [1] is 57.1%; in test [2] it was 102%; in test [3], 97.8%; in test [4], 88.8%; in test [5] it was 79.9%; in test [6], 95%. In addition, the figures for the growth in test [7] and in test [8] were 103% and 92.3%, respectively.

On to `O=C1C=CC(=O)N1c1cccc(Cl)c1`, for which the growth in test [1] was 93.7%; in test [2], 108%; in test [3] it was 101%; in test [4] it was 76%; in test [5], 112%; in test [6], 89.7%. Also, the growth in test [7] and in test [8] was 104% each time.

These data come from PubChem BioAssay (NCI).
